SENP8 block-1: human SENP8 protease inhibitors, primary screen, biochemical, fluorescence, Nedd8 protein substrate, uHTS; Sentrin-specific protease 8 (Homo sapiens), Q96LD8; recombinant SENP8; inhibition, % at 20 µM; 360,000 compounds, 0.64% hits; AID 602440, 2012; in the data active = inhibition mostly above about 40%, no sharp cut-off; inactive = mostly below about 27%
SENP7 block: SENP7 protease inhibitors, primary screen, biochemical, luminescence, uHTS. 330,000 compounds, 1.5% hits. Sentrin-specific protease 7 (Homo sapiens), Q9BQF6. recombinant SENP7, Z-RLRGG-aminoluciferin luminescence, 40 min. inhibition, % at 5 µM;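 active = inhibition above about 50% at the single test dose, limit read from the data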;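 also: plate controls were DMSO with enzyme for no effect and no enzyme buffer wells for full effect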
HSP90 refold inh: HSP90 inhibitors, primary screen, cell lysate, luminescence; Rabbit reticulocyte lysate, luciferase refolding luminescence, 3 h; Heat shock protein HSP 90 (rabbit reticulocyte lysate; luciferase refolding); inhibition, % at 5.6 µM; AID 1789, 2009; 290,000 compounds, 0.91% hits;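 active = inhibition above the screen-wide mean plus 3 SD, computed separately per campaign, cut at about 16% in these data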;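 also: 0% = DMSO wells and 100% = 60 µM geldanamycin wells; inhibitors lower the luminescence because luciferase stays unfolded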
SENP8 block-2: SENP8 protease inhibitors, primary screen, biochemical, luminescence; 330,000 compounds, 1.2% hits; purified SENP8, Z-RLRGG-aminoluciferin cleavage; inhibition, % at 10 µM; Sentrin-specific protease 8 (Homo sapiens), Q96LD8; in the data active = inhibition above about 50%
SENP6 inh: SENP6 protease inhibitors, primary screen, biochemical, luminescence, uHTS. inhibition, % at 10 µM. Sentrin-specific protease 6 (Homo sapiens), Q9GZR1. AID 2599, 2010. Recombinant SENP6 catalytic domain, aminoluciferin luminescence. 330,000 compounds, 1.8% hits;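 active = inhibition above about 50% at the single tested dose, limit read from the data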;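 also: plate controls were DMSO wells with enzyme for no effect and DMSO wells lacking enzyme for full effect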
Target sequence (Q9GZR1 628-1112 limits assumed): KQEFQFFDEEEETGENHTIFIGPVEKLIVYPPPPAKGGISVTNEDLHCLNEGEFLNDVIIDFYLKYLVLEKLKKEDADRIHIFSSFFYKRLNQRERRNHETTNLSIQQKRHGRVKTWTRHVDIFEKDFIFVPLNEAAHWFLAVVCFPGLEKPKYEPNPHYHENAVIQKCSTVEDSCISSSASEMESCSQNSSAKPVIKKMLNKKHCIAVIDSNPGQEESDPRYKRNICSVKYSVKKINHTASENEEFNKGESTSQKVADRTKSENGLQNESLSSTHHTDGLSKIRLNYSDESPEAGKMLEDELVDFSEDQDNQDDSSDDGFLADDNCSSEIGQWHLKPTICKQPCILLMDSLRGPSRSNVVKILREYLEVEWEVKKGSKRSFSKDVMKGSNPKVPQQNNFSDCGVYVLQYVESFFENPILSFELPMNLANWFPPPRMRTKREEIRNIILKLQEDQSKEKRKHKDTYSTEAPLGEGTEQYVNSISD
SENP8 conf: SENP8 protease inhibitors, retest, confirmation, biochemical, luminescence, single concentration; inhibition, % at 12.5 µM; AID 488912, 2010; shares compounds with SENP7 block; Recombinant SENP8, Z-RLRGG-aminoluciferin luminescence, 60 min; 6,200 compounds, 40% hits;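 active = mean inhibition across replicates above about 50%, limit read from the data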
SENP6 conf: SENP6 protease inhibitors, confirmation, biochemical, luminescence, single concentration; shares compounds with SENP7 block; recombinant SENP6, Z-RLRGG-aminoluciferin luminescence; inhibition, % at 12.5 µM; 6,200 compounds, 58% hits; AID 488915, 2010
SENP7 conf: SENP7 protease inhibitors, retest, confirmation, biochemical, luminescence, single concentration | shares compounds with SENP7 block | recombinant SENP7, Z-RLRGG-aminoluciferin luminescence, 40 min | inhibition, % at 12.5 µM | 6,200 compounds, 69% hits
Casp3 select: caspase-3 protease inhibitors, confirmation, selectivity assay for SENP inhibitor project, biochemical, single concentration; shares compounds with SENP7 block; purified caspase-3, Z-DEVD-aminoluciferin luminescence, 60 min; inhibition, % at 12.5 µM; 6,200 compounds, 60% hits; AID 488918, 2010;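 active = mean inhibition above about 50%, limit read from the data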;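 also: plate controls were enzyme with DMSO for no effect and wells without caspase-3 for full effect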
SENP luc ctr: luminescence interference (SENP counter-screen); shares compounds with SENP7 block; Pre-incubated SENP8/Z-RLRGG-aminoluciferin, luciferase luminescence interference; inhibition, % at 12.5 µM; 6,200 compounds, 39% hits;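 active = mean inhibition above about 50% when retested at one dose, limit read from the data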;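 also: plate controls were DMSO wells with completed reaction for no effect and substrate without enzyme for full effect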
* = called active by the depositor; x = no result given. In the library only some 2.8% were active in any assay of this set; here they are far more common.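 The calls were made as follows, unless noted: active = mean inhibition above about 50% in the one-dose retest (limit read from the data); inactive = the rest.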

SMILES | SENP8 block-1 | SENP7 block | HSP90 refold inh | SENP8 block-2 | SENP6 inh | SENP8 conf | SENP6 conf | SENP7 conf | Casp3 select | SENP luc ctr
Cc1ccc(C2=Nc3ccccc3N=C(C(Cl)Cl)C2)cc1 | -64.6 | 58.3* | 14.7 | 69.2* | 84.3* | 38.0 | 37.3 | 72.3* | 85.5* | 80.0*
O=C(Nc1sc2c(c1C(=O)O)CCC2)c1ccc(F)cc1 | -84.2 | 45.2 | -1.5 | 80.8* | 86.9* | 89.2* | 89.5* | 95.2* | 91.0* | 58.2*
Cn1ccs/c1=N\C(=O)Nc1cccc(Cl)c1 | 7.2 | 73.0* | -2.3 | 51.6* | 69.8* | 17.4 | 16.8 | 66.8* | 45.1 | 51.3*
Cc1c(Cl)cnc(NC(=O)COC(=O)c2ccc([N+](=O)[O-])s2)c1Cl | 19.7 | 16.2 | -1.8 | 46.6 | 71.4* | -14.5 | 75.7* | 7.1 | -3.4 | -6.9
CCOC(=O)C(C)On1c(-c2ccccc2)nc2ccc([N+](=O)[O-])cc21 (stereo not given) | 14.6 | 76.5* | 1.6 | 71.2* | 84.0* | 27.6 | 25.0 | 66.3* | 58.9* | 60.9*
CCOC(=O)c1[nH]c(C)c(CN(CCc2ccccc2)S(C)(=O)=O)c1C | -9.8 | -7.1 | 2.0 | -5.2 | -16.8 | x | x | x | x | x
CCOC(=O)CNC(=O)CSc1nnc(NC(=O)c2ccc3c(c2)OCO3)s1 | -54.5 | 78.5* | 3.6 | 53.9* | 54.5* | 4.9 | 6.3 | 18.7 | 49.6 | 3.6
O=C(Nc1nc2cc3c(cc2s1)OCCO3)c1ccncc1 | -32.5 | 39.7 | 0.4 | 26.8 | 17.7 | x | x | x | x | x
O=c1nc2c(-c3ccccc3F)n[nH]n2c2ccccc12 | -271.6 | 90.0* | 7.6 | 90.2* | 85.3* | 79.4* | 92.3* | 99.8* | 92.8* | 53.2*
c1ccc2c(c1)oc1c(Nc3ccc4c(c3)OCO4)ncnc12 | -186.8 | 58.8* | -0.1 | 13.0 | 13.2 | -8.8 | 4.4 | 10.2 | 19.1 | 6.7
Cc1cc(C)cc(NC(=O)N2CCc3ccccc3C2)c1 | 5.4 | 43.0 | 0.0 | 23.9 | 55.3* | 43.4 | 36.6 | 69.0* | 50.2* | 50.7*
CN(C)c1ccc(N=Nc2ccc3ncccc3c2)cc1 | 35.1 | x | x | x | x | x | x | x | x | x
CC(C)(C)c1nc2sc3c(c2c(=O)o1)CCCC3 | 21.3 | 9.6 | 2.9 | -4.7 | -8.0 | x | x | x | x | x
CC12CC3CC(C)(C1)CC(C(=O)NC(=S)N1CCCCC1)(C3)C2 | 9.2 | -4.9 | 2.4 | 6.0 | 9.6 | x | x | x | x | x
O=C(Nc1cccc(Cn2cccn2)c1)c1cc2c(s1)CCCC2 | 5.6 | 34.5 | -2.5 | 9.9 | 41.7 | x | x | x | x | x
COc1cccc(C(=O)OCC(=O)c2ccc(Br)s2)c1 | 4.2 | 40.1 | 1.1 | 24.6 | 54.3* | 53.1* | 49.2 | 78.4* | 35.5 | 20.9
Oc1ccc(-c2cnc3ccccc3n2)cc1 | -315.9 | 70.6* | x | 83.9* | 90.0* | 82.5* | 81.6* | 97.0* | 86.7* | 85.7*
CCc1ccc2c(CSc3nnnn3C)cc(=O)oc2c1 | -30.8 | 3.2 | -0.4 | 0.5 | -7.7 | x | x | x | x | x
Nc1nc2ccccc2[nH]1 | 16.7 | -0.8 | 1.1 | 3.2 | -17.1 | x | x | x | x | x

Screens deposited in PubChem BioAssay by several laboratories.
